Source: the supplement of paper PMC10849652
The full data set covers some 8,800 targets. This sample favours those with a hit. About 0.5% of all pairs of compound and target were hits. A number with no mark means an inactive call.

Tests used:
Assay in all cases: log2 fold change, soluble protein after heating vs DMSO (PISA); higher = thermal stabilisation; K562 lysate, 10 uM; active = over 0.2 and 3.5 SD of the protein, either way, in both replicates (recomputed)
vemurafenib = compound: CCCS(=O)(=O)Nc1ccc(F)c(C(=O)c2c[nH]c3ncc(-c4ccc(Cl)cc4)cc23)c1F [vemurafenib]
Method in brief: (§1)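 The values are log-two fold changes in thermal stability compared with solvent controls and come from duplicates. They were obtained by TMTpro 16plex LC-MS/MS, with channel sums equalised, on the supernatant after 21,000xg for 90 min. That supernatant came from crude K562 extract at 1 mg/mL protein treated with 10 μM compound for 30 min, heated for 3 min across 48°C-58°C, pooled and brought to 0.5% NP-40 at 4°C.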

[1] = compound: CCCS(=O)(=O)Nc1ccc(F)c(C(=O)c2c[nH]c3ncc(Cl)cc23)c1F
Method in brief: as §1

barasertib = compound: CCN(CCCOc1ccc2c(Nc3cc(CC(=O)Nc4cccc(F)c4)[nH]n3)ncnc2c1)CCOP(=O)(O)O [barasertib]
Method in brief: as §1

volasertib = compound: CC[C@@H]1C(=O)N(C)c2cnc(Nc3ccc(C(=O)N[C@H]4CC[C@H](N5CCN(CC6CC6)CC5)CC4)cc3OC)nc2N1C(C)C [volasertib]
Method in brief: as §1

[2] = compound: CCn1c(C(=O)N(C2CC2)C2CC2)cc2c3c(ncn3C)c(Nc3cc(C)n(C)n3)nc21
Method in brief: as §1

[3] = compound: CCn1cc(-c2ccnc3[nH]c(-c4cccc(CN(C)C)c4)cc23)c(-c2ccc(NC(=O)N(C)C)cc2)n1
Method in brief: as §1

[4] = compound: CN1CCC(CNc2ccc3ncc(-c4cccc(OC(F)(F)F)c4)n3n2)CC1
Method in brief: as §1

saracatinib = compound: CN1CCN(CCOc2cc(OC3CCOCC3)c3c(Nc4c(Cl)ccc5c4OCO5)ncnc3c2)CC1 [saracatinib]
Method in brief: as §1

sotrastaurin = compound: CN1CCN(c2nc(C3=C(c4c[nH]c5ccccc45)C(=O)NC3=O)c3ccccc3n2)CC1 [sotrastaurin]
Method in brief: as §1

[5] = compound: CC[C@@H]1C(=O)N(C)c2cnc(Nc3ccc(C(=O)NC4CCN(C)CC4)cc3OC)nc2N1C1CCCC1
Method in brief: as §1

Sequence of UniProt Q9BRD0 (Q9BRD0 whole entry, looked up): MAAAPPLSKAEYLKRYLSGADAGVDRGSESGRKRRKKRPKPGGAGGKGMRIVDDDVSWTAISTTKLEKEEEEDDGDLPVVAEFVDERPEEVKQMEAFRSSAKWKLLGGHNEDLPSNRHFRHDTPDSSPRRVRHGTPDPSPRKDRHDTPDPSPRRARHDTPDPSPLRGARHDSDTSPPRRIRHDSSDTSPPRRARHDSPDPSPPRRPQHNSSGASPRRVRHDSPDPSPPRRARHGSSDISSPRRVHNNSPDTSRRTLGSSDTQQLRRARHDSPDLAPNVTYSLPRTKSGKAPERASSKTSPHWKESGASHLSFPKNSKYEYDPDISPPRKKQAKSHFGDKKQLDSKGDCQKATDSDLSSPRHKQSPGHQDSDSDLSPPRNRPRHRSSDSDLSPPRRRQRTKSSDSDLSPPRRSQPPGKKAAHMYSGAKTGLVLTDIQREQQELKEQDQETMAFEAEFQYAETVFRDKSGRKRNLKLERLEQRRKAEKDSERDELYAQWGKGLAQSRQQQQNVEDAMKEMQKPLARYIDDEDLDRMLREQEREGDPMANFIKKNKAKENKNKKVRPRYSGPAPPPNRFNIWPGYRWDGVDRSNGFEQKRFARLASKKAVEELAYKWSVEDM
Sequence of UniProt Q16581 (Q16581 whole entry, looked up): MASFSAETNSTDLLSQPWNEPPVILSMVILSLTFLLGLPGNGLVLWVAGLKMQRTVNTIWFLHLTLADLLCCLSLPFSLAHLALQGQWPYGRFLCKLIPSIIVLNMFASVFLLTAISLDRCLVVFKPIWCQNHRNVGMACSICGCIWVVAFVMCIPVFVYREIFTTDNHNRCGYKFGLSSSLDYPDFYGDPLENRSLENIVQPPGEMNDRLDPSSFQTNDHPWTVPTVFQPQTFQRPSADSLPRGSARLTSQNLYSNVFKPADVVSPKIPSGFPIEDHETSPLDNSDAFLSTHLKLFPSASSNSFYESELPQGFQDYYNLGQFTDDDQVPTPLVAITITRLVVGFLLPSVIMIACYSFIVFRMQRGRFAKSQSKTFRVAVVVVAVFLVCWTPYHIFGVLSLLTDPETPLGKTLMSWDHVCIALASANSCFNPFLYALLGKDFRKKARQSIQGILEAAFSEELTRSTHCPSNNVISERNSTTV
Sequence of UniProt Q12983 (Q12983 whole entry, looked up): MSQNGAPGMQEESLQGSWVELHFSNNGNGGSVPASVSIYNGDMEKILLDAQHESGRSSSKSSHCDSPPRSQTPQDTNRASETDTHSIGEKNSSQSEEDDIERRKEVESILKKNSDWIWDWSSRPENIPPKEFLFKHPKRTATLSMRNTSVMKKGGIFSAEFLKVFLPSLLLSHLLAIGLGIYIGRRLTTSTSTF
Sequence of UniProt Q6P4H8 (Q6P4H8 whole entry, looked up): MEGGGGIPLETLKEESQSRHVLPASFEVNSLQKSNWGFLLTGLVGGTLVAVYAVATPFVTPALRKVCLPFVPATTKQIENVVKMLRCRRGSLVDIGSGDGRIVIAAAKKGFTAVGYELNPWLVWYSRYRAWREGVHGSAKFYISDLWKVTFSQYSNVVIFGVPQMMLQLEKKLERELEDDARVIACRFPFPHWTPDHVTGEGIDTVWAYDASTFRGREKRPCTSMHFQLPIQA
Sequence of UniProt O95260 (O95260 whole entry, looked up): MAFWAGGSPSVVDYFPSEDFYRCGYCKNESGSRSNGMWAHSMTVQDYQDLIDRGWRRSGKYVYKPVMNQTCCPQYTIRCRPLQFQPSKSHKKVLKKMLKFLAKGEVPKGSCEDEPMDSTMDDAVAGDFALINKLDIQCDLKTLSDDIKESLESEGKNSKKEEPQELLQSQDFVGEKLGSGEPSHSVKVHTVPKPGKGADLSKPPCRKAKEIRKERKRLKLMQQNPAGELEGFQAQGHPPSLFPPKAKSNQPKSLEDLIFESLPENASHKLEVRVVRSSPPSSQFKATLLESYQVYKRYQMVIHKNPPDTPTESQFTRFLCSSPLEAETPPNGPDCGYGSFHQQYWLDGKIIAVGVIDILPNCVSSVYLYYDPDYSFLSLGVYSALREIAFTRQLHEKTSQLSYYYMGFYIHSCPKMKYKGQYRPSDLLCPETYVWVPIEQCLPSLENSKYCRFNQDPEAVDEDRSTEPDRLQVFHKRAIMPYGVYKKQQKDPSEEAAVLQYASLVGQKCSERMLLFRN
Sequence of UniProt Q00537 (Q00537 whole entry, looked up): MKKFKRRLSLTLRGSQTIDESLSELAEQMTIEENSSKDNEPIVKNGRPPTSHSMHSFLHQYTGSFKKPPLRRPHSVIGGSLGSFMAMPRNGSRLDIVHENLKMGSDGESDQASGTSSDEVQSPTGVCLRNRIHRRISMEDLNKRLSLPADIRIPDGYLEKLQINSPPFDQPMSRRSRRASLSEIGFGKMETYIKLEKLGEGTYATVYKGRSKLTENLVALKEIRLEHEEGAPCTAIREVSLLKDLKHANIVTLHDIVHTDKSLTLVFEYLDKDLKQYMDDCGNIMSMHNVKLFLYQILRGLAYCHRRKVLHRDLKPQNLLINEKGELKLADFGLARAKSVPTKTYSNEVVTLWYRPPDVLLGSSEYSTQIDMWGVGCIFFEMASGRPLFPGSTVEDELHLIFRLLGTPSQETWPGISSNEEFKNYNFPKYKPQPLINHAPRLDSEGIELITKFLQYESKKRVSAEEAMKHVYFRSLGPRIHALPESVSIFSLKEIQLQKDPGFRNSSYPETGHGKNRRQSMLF
Sequence of UniProt Q9NQS1 (Q9NQS1 whole entry, looked up): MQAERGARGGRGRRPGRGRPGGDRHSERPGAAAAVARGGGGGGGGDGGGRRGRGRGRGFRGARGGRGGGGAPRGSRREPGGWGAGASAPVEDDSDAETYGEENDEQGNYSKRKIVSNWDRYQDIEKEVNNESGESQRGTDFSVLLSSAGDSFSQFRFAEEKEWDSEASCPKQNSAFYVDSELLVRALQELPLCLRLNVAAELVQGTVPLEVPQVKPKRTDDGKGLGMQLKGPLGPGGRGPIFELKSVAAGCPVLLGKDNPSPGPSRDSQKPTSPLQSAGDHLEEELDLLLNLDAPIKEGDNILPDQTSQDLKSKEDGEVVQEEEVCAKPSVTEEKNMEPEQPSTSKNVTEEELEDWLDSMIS
Sequence of UniProt Q96LT7 (Q96LT7 whole entry, looked up): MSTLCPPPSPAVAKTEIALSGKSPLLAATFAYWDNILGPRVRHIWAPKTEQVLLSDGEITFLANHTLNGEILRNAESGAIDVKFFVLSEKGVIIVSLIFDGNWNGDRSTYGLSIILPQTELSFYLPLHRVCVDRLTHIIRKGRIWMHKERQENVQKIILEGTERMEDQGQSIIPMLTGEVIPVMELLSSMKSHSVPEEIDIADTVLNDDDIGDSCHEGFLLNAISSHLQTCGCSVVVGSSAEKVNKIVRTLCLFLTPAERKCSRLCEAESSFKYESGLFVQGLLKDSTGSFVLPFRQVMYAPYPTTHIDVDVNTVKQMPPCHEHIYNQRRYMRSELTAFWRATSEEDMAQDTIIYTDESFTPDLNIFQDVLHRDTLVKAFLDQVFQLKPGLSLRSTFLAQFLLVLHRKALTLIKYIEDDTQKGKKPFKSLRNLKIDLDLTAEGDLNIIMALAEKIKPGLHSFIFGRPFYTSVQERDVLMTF
Sequence of UniProt Q7Z7K6 (Q7Z7K6 whole entry, looked up): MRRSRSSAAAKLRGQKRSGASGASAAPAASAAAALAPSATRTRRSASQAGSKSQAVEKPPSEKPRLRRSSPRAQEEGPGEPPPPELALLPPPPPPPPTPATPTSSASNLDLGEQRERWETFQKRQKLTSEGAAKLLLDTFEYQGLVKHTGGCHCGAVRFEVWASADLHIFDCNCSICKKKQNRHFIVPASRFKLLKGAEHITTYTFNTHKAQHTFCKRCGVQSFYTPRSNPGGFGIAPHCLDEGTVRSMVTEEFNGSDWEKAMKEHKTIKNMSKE
Sequence of UniProt Q6ZRI6 (Q6ZRI6 whole entry, looked up): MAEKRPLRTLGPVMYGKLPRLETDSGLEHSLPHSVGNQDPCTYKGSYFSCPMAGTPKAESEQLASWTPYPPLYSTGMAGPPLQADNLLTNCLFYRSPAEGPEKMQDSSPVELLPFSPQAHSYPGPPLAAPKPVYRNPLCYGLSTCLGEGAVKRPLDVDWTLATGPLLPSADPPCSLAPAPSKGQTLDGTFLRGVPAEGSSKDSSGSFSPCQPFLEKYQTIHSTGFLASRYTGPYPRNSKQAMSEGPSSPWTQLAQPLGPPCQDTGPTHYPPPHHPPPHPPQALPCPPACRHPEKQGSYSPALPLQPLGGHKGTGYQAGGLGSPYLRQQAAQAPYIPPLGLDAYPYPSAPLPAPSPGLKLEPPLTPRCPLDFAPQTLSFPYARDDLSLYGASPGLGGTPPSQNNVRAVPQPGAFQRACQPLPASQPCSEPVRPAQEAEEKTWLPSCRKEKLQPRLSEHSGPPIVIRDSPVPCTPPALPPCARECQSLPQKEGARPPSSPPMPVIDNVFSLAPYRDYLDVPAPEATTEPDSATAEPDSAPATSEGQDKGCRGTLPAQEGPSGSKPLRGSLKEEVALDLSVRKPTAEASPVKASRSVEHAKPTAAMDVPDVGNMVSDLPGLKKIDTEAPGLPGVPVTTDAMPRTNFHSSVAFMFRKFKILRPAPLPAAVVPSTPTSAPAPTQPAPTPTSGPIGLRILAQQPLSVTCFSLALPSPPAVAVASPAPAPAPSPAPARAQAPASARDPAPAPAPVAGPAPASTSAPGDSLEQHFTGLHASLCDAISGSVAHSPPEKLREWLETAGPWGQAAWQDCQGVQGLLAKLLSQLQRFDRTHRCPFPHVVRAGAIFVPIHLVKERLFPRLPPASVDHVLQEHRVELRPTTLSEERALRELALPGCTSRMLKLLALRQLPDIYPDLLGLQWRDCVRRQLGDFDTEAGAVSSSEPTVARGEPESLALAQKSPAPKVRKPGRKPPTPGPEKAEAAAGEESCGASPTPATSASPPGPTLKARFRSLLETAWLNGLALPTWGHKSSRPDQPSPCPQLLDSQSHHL
Sequence of UniProt Q7Z4R8 (Q7Z4R8 whole entry, looked up): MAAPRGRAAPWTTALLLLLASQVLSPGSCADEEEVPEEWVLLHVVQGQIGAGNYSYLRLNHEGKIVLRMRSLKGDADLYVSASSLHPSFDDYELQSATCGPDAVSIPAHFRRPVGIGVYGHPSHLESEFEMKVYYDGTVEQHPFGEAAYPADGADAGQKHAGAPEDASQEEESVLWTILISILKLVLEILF

Row | Target | log2 fold change (vemurafenib) | log2 fold change [1] | log2 fold change (barasertib) | log2 fold change (volasertib) | log2 fold change [2] | log2 fold change [3] | log2 fold change [4] | log2 fold change (saracatinib) | log2 fold change (sotrastaurin) | log2 fold change [5]
1 | CDK8 (UniProt P49336) | 0.065 | 0.138 | 0.002 | -0.083 | -0.011 | -0.134 | 0.045 | 0.109 | -0.001 | –
2 | CDKL5 (UniProt O76039) | -0.131 | 0.041 | – | -0.035 | – | -0.091 | 0.088 | -0.122 | 0.048 | -0.149
3 | BTAF1 (UniProt O14981) | 0.029 | 0.026 | 0.029 | -0.058 | 0.045 | -0.138 | 0.051 | 0.008 | 0.006 | -0.029
4 | ATF7IP2 (UniProt Q5U623) | 0.062 | -0.041 | 0.009 | 0.083 | -0.064 | -0.145 | 0.197 | – | 0.031 | –
5 | ATG4A (UniProt Q8WYN0) | -0.045 | 0.033 | 0.012 | -0.015 | 0.008 | 0.027 | -0.045 | 0.034 | -0.043 | -0.047
6 | CANX (UniProt D6RHJ3) | -0.033 | -0.04 | – | 0.017 | – | – | – | – | – | –
7 | ATP11A (UniProt P98196) | -0.035 | -0.015 | 0.006 | 0.026 | 0 | -0.116 | 0.024 | -0.01 | 0.063 | 0.019
8 | BCORL1 isoform 3 (UniProt Q5H9F3) | 0.123 | – | – | – | -0.018 | -0.546 | 0.344 | -0.082 | -0.099 | -0.033
9 | CARHSP1 (UniProt H3BNU9) | – | 0.032 | 0.246 | -0.161 | – | 0.16 | -0.522 | – | – | –
10 | CEP295 isoform 3 (UniProt Q9C0D2) | – | -0.058 | -0.039 | 0.043 | -0.028 | -0.387 | 0.001 | – | 0.005 | 0.052
11 | CCDC130 (UniProt P13994) | – | – | 0.045 | – | -0.027 | – | – | – | 0.147 | 0.036
12 | C15orf39 (UniProt Q6ZRI6) | – | – | -0.012 | – | -0.008 | 0.08 | 0.132 | 0.025 | 0.042 | -0.047
13 | C9orf72 (UniProt Q96LT7) | – | -0.03 | -0.091 | 0.088 | 0.022 | -0.065 | -0.015 | 0.082 | 0.011 | 0.034
14 | CDCA8 (UniProt Q53HL2) | 0.025 | – | 0.106 | – | – | 0.677 (active) | -0.034 | 0.171 | – | 0.051
15 | BNIP3 (UniProt Q12983) | – | 0.035 | -0.037 | 0.116 | -0.023 | -0.307 | 0.149 | 0.118 | 0.03 | 0.069
16 | CAPNS1 (UniProt U3KPR7) | – | -0.125 | 0.424 | -0.01 | – | – | – | – | – | –
17 | AVEN (UniProt Q9NQS1) | 0.177 | – | -0.091 | – | -0.025 | -0.651 (active) | 0.167 | 0 | -0.007 | 0.117
18 | CDC25A (UniProt P30304) | – | 0.038 | – | -0.053 | 0.033 | – | – | -0.022 | 0.092 | –
19 | BRAF, A0A2R8Y8E0 | 1.34 | – | – | – | – | – | – | – | – | -0.287
20 | CCAR2 (UniProt G3V119) | – | 0.087 | – | -0.074 | – | – | – | – | – | –
21 | CDK5RAP1 (UniProt Q96SZ6) | -0.03 | – | 0.025 | – | 0.035 | 0.023 | 0.026 | 0.026 | -0.037 | 0.059
22 | CENPV (UniProt Q7Z7K6) | -0.104 | – | 0 | – | 0.19 | 0.264 | -0.004 | – | 0.007 | -0.033
23 | ATPSCKMT (UniProt Q6P4H8) | – | – | -0.019 | – | 0.077 | – | – | 0.053 | -0.007 | 0.171
24 | BUD13 (UniProt Q9BRD0) | – | – | 0.092 | – | -0.037 | 0.076 | -0.064 | 0.096 | 0.025 | -0.07

Row | Target | log2 fold change (vemurafenib) | log2 fold change [1] | log2 fold change (barasertib) | log2 fold change (volasertib) | log2 fold change [2] | log2 fold change [3] | log2 fold change [4] | log2 fold change (saracatinib) | log2 fold change (sotrastaurin) | log2 fold change [5]
25 | BICRA (UniProt Q9NZM4) | – | 0.055 | 0.165 | 0.036 | -0.233 | -0.133 | -0.048 | 0.02 | 0 | –
26 | C6orf120 (UniProt Q7Z4R8) | – | -0.127 | 0.096 | 0.051 | – | -0.005 | 0.049 | 0.004 | – | –
27 | CEP152 (UniProt O94986) | 0.031 | – | 0.106 | – | 0.008 | -0.009 | 0.272 | 0.051 | -0.039 | 0.25
28 | CASC1 (UniProt Q6TDU7) | – | – | 1.04 | – | -0.217 | 0.034 | 0.006 | – | – | –
29 | C8orf88 (UniProt P0DMB2) | – | – | -0.053 | – | 0.027 | 0.084 | 0.011 | 0.051 | -0.015 | –
30 | CAD (UniProt H7BZB3) | -0.063 | – | – | – | – | -0.02 | -0.027 | – | – | 0.144
31 | BBS7 (UniProt Q8IWZ6) | 0.375 | – | – | – | 0.026 | -0.255 | 0.067 | 0.217 | 0.044 | -0.082
32 | CEP57L1 (UniProt Q8IYX8) | – | – | -0.06 | – | 0.044 | -0.028 | -0.066 | -0.065 | -0.007 | 0.227
33 | ATG4D (UniProt Q86TL0) | – | – | -0.074 | – | 0.116 | – | – | -0.188 | 0.058 | 0.055
34 | CCND3 (UniProt P30281) | – | – | 0.014 | – | -0.112 | -0.116 | 0.075 | 0.086 | 0.016 | -0.056
35 | CHD4, A0A2R8Y521 | – | -0.315 | – | 0.103 | -0.342 | – | – | 0.149 | – | -0.053
36 | CDK11A (UniProt Q9UQ88) | – | -0.019 | 0.029 | -0.135 | 0.047 | 0.127 | -0.099 | -0.069 | -0.026 | –
37 | CCP110 (UniProt O43303) | -0.202 | – | 0.07 | – | -0.022 | – | – | -0.06 | 0.005 | -0.141
38 | BMT2 (UniProt Q1RMZ1) | – | – | – | – | – | 0.004 | 0.096 | – | – | –
39 | CDC14A isoform 2 (UniProt Q9UNH5) | – | -0.271 | – | 0.085 | 0.101 | – | – | – | 0.058 | –
40 | CHD9 (UniProt Q3L8U1) | -0.028 | – | – | – | -0.139 | 1.88 (active) | -0.122 | 0.114 | 0.17 | –
41 | ATE1 (UniProt O95260) | – | 0.061 | -0.051 | 0.002 | – | 0.082 | 0.003 | – | 0.021 | –
42 | CDK17 isoform 2 (UniProt Q00537) | -0.115 | – | 0.011 | – | -0.007 | 0.091 | -0.299 | -0.017 | 0.03 | -0.078
43 | CASP7 isoform 3 (UniProt P55210) | – | -0.117 | 0.059 | -0.049 | -0.119 | – | – | 0.056 | -0.091 | -0.148
44 | B3GALT6 (UniProt Q96L58) | – | – | 0.002 | – | 0.115 | – | – | -0.172 | 0.067 | –
45 | ATXN2 (UniProt F8WB06) | – | – | – | – | – | – | – | -0.088 | – | –
46 | CDAN1 (UniProt H3BPZ6) | – | – | – | – | – | – | – | – | 0.175 | –
47 | C3AR1 (UniProt Q16581) | – | – | -0.172 | – | – | -0.664 (active) | -0.286 | – | -0.004 | –
